Experimental data from the supplement of paper PMC6555819.

Each sequence was assayed on PPARg:RXRa 30nM:10nM, anti-RXR (NR concentration 30 nM, RXRa partner concentration 10 nM) (assay: PBM binding z-score (relative to random genomic background probes); higher = stronger binding; sequences stand for … in GC…GCGATTGACAGCGTAGAATGAAGG).
Outline: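 Probes were double-stranded and carried 34-nt variable regions with direct-repeat seeds, single-nucleotide variants, half-site ablations and random human genomic background sequences, printed on custom Agilent 4×180K protein-binding microarrays. Arrays were incubated 1 h with ligand-free nuclear receptor dimers in PBS pH 7.4, 2% milk, 0.02% Triton X-100, 1 mM DTT, 0.2 mg/mL BSA and 0.4 mg/ml salmon testes DNA. Antibodies against each partner (one per run) detected binding, and scanned fluorescence was regression-normalized. Binding z-scores use the random background probes as reference.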
CGTCCAAGGTCAAGGTCGGTGAAAGAGACTCGAA gave a PBM binding z-score of 2.16.
With TCTTGTAGATCAATAGAGGTTCAGAAAGTGCGCT the PBM binding z-score was 2.81.
Work on CCTACTGGGCCAACGTCATTGATCAGTCAAAGCA yielded a PBM binding z-score of -0.362.
AGAACGAGGGCACGCAGAGTTGATAGCAGAGTAG showed a PBM binding z-score of 0.386.
Sequence GCCTATAGGTAATACAAGGTGAAAGTCCGATTGT has a PBM binding z-score of 0.0563.
TAGCCTAGGTCATTGGGCGAGTATAGTACGCATC gave a PBM binding z-score of 0.405.
ACAGACAGGTGAGTGAAGGTAACTAAGCTGGACG showed a PBM binding z-score of -0.0843.
With TTACCAAGTTGAGCTGAGGTCGTTGATCCAACTC the PBM binding z-score was 0.243.
Work on TGAGTGAGGTTAAAGATCAGGGAACGTGGCGTCG yielded a PBM binding z-score of 2.61.
Sequence CCTCGGAGGACTGAAGGTCAGAGCTGTCCGCTTT has a PBM binding z-score of -0.9.
In the case of CCTACTGGGCCACGGTCATTGATCAGTCAAAGCA, the PBM binding z-score was -0.0299.
GGAACGAGGACATTCGAGTTGATAGCATGGCGAT showed a PBM binding z-score of -0.118.
CTACCAAGGAGAACAAGGTCGTTGATTACTATTC was tested, and the PBM binding z-score was -0.107.
TCGAGTAGGTTGGGGGCATTCAGAATGGCGTCGA showed a PBM binding z-score of 2.29.
With CCAGATAGGTGAAAGGTAACTCAGTCTGGTACGC the PBM binding z-score was 7.57.
For ACTCGGAGGACAAAGGCCAGAGCTACGCCAGTGA, the PBM binding z-score was 0.441.
With CAAACTAGGTCAAGTTCAAAGTCGGTTTGTGCCA the PBM binding z-score was 5.88.
Sequence GTACCAAGGTGGATAGGTCGTTGATGAGTAGGCG has a PBM binding z-score of -0.451.
TCTGCTCGGTCAGTTGGTCAGCTAACGAGCTGCC was tested, and the PBM binding z-score was 0.881.
CATACAGTGTCAGCTAGGCCAGAGTAGGGACGGC was tested, and the PBM binding z-score was -0.315.
CGTCCAAGGACAAAGGTCAGTGAAGAGATGACGG showed a PBM binding z-score of 3.8.
In the case of TCTATTACTTGATTAGGGCAACCGAAACAGCGGA, the PBM binding z-score was 3.76.
